In all, about 310,000 compounds went through this assay and about 14,000 (4.5%) showed an effect of 50% or more. The effect is printed as a negative number. What follows is part of a selection rich in strong results, with near analogues and random picks from the rest.
Target: human ether-à-go-go-related gene (hERG) potassium channel (human, UniProt Q12809)
Experiment: primary screen, population patch clamp on CHO cells stably expressing hERG; higher = less effect of the substance
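Note: peak tail current of the secondary pulse compared with the same well before compound.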

Sequence of human ether-à-go-go-related gene (hERG) potassium channel (Q12809 whole entry, looked up): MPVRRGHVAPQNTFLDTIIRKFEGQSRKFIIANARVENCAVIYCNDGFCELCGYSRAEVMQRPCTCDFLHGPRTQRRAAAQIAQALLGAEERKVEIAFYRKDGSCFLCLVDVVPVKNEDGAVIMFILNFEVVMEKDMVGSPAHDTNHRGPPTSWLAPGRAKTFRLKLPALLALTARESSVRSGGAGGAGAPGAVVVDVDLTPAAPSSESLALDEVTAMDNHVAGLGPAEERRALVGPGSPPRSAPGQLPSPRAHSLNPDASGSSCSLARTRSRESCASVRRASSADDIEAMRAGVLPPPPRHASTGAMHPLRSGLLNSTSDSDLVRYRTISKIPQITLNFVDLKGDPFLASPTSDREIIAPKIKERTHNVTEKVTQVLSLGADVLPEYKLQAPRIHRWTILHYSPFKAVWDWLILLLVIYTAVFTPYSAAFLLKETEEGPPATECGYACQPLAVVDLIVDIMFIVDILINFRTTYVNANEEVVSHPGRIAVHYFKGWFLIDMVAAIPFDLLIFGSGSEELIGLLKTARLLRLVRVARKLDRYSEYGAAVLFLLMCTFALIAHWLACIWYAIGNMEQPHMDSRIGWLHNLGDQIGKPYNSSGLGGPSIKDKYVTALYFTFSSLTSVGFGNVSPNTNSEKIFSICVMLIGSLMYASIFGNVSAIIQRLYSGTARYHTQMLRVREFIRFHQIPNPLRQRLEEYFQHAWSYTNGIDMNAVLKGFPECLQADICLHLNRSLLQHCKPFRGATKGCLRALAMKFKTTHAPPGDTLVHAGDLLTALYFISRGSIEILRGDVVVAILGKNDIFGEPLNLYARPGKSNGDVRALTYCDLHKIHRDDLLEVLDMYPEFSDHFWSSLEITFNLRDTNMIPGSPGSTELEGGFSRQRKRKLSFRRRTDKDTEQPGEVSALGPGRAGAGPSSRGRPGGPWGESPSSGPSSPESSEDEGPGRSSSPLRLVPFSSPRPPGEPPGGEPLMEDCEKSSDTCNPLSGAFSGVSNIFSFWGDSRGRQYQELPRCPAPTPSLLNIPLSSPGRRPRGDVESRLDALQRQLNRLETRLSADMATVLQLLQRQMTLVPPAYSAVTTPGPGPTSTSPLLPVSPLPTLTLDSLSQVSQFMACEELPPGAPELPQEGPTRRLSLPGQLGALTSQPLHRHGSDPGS

SMILES	hERG current change (%, negative = inhibition) at 10uM [%]
COc1ccc(NC(=O)C(C)Sc2ccccc2)cc1 (stereo not drawn)	1.14
CC1=C(C(=O)Nc2ccccc2)C(c2ccco2)NC(=O)N1 (stereo not drawn)	14.5
CCCCN1C(=O)C(=O)N(CC(=O)Nc2cc(S(=O)(=O)N(C)C)ccc2C)C1=O	6.6
Cc1cc(C)cc(N(C(=O)C(F)(F)F)C(C(=O)NC2CCCCC2)c2cccs2)c1 (stereo not drawn)	-7.03
CCN1CCn2c3c(c4cc(C)ccc42)CCCC31 (stereo not drawn)	-54.2
O=C(NN=C1CCCCC1)Nc1ccccc1Cl	3.82
O=C(NCCn1cc(SCc2ccc(F)cc2)c2ccccc21)c1c(F)cccc1F	9.31
Cc1cc(OCc2cc(C(=O)N(C)CCCN3CCOCC3)no2)cc(C)c1Cl	-58
CCCc1[nH]n(-c2ccc([N+](=O)[O-])cc2)c(=O)c1C=NCCN1CCNCC1	-47.1
Cc1nc2c(o1)CCc1ccccc1C2N1CCN(C)CC1.O=C(O)/C=C/C(=O)O (stereo not drawn)	-5.58
CS(=O)(=O)N1CCN(C(=O)Cc2ccc(Br)cc2)CC1	-1.44
Cc1ccc(C(OCC(O)CNC(C)c2ccccc2)c2ccccc2)cc1 (stereo not drawn)	-58.2
Cc1occc1-c1nnc(SCC(=O)Nc2ccccc2)n1Cc1ccccc1	-76.3
COCCNC(=O)C(=O)NCC1OCCN1S(=O)(=O)c1ccc(C)cc1 (stereo not drawn)	15.7
CCOC(=O)C1=C(CC)OC(N)=C(C#N)C1c1ccsc1 (stereo not drawn)	1.69
Cn1c(NCc2ccccc2)nc2c1c(=O)n(Cc1ccc(Br)cc1)c(=O)n2C	4.56
CC(=O)c1ccc(NC(=O)CSc2nc(=O)n(CCN3CCOCC3)c3c2CCC3)cc1	-7.74
CC(C)n1nc(C(=O)Oc2ccc(Cl)cc2)c2ccccc2c1=O	5.39
O=C(c1ccccc1)N1CCC(CC2CC(c3cccc(Br)c3)=NO2)(C(=O)NCC2CCCCC2)CC1 (stereo not drawn)	-1.49

SMILES	hERG current change (%, negative = inhibition) at 10uM [%]
CCCCOC(=O)C1=C(C)NC(=O)NC1c1ccc(N(C)C)cc1 (stereo not drawn)	21.7
Cn1cc(CN2CCC(C(=O)N3CCCC3)CC2)c(-c2ccccc2F)n1	-4.8
Cc1nn(Cc2ccccc2Cl)c2sc(C(=O)OC3CCCC3=O)cc12 (stereo not drawn)	-4.19
O=C1NCC(COc2ccc(Cl)cc2)O1 (stereo not drawn)	48.4
COc1cccc(N2CCN(C(=O)Nc3ccc4c(c3)NC(=O)CO4)CC2)c1	-75.8
Cc1ccc(C(=O)N2CCN(c3cc(=O)[nH]nc3-c3ccccc3)CC2)cc1	-41.7
CC(C)C[C@@]12C(=O)N(c3cccc(Cl)c3)C(=O)N1[C@H](c1ccc(Cl)cc1)[C@@H]1C(=O)N(C3CCCCC3)C(=O)[C@@H]12	11.2
Cc1ccc(C(OCC(O)CNCc2ccc(F)cc2)c2ccccc2)cc1.O=C(O)C(=O)O (stereo not drawn)	-75.7
Cc1ccc(CNC(=O)CSc2nc3[nH]ncc3c(=O)[nH]2)cc1	4.89
Cc1nc2ccccc2c2oc(C(=O)N3CCN(c4ccc([N+](=O)[O-])cc4)CC3)cc12	-9.45
CN1Cc2cccc3c2C(Cc2ccccc2S3)C1.O=C(O)/C=C\C(=O)O (stereo not drawn)	-36.6
CCOc1ccc(C(=O)c2cnc3ccccc3c2N2CCN(CC)CC2)cc1	-65.5
O=C(CSCc1ccco1)Nc1cc(C(F)(F)F)ccc1N1CCOCC1	-49
COc1ccc(OCC(=O)Nc2ccc3c(c2)nc(CCN2CCCCC2)n3C)cc1	-65.5
CC1CCN(c2ccc3c(c2)S(=O)(=O)c2ccccc2C3=O)CC1	7.82
COC(=O)COc1ccc(C(c2c(C)[nH][nH]c2=O)c2c(C)[nH][nH]c2=O)cc1	15.1
OCCNc1nc2ccccc2[nH]1	12.8
CCOC(=O)C1(Cc2cccc(OC)c2)CCN(Cc2cccnc2)CC1	-16.4
CCOc1ccc(NC(=O)CSc2nnc(Cn3c(=O)sc4ccccc43)n2C)cc1	-4.3

SMILES	hERG current change (%, negative = inhibition) at 10uM [%]
COc1cccc(N2CCN(CC(=O)Nc3ccc(-n4cnnn4)cc3)CC2)c1	7.28
O=C(CSc1nnnn1C1CC2C=CC1C2)Nc1ccc(C(=O)O)cc1 (stereo not drawn)	-6.04
Cc1cc(C(=O)CSc2nc(N)cc(N)n2)c(C)n1CCc1ccc(F)cc1	-13.9
CCCc1[nH]n(-c2ccc([N+](=O)[O-])cc2)c(=O)c1C=NCCc1ccc(OC)c(OC)c1	-19.4
CCOc1ccc(-c2cc(C(=O)NCCCn3ccnc3)c3cc(Br)ccc3n2)cc1	7.06
CN(C)C1(CNC(=O)Nc2ccc(Cl)c(Cl)c2)CCCCC1	-50.1
CCCN(CCC)CC(C)(C)NS(=O)(=O)c1ccc(Cl)cc1	-17.1
CCOC(=O)C1CCCN(CC(=O)Nc2c(C(=O)OC)[nH]c3ccccc23)C1 (stereo not drawn)	-25.2
CC(=O)c1cccc(NC(=O)c2ccc(-c3ccccc3[N+](=O)[O-])o2)c1	-17.4
CC(=O)Nc1ccc(CN2CCCC(C(=O)c3cccc(C(F)(F)F)c3)C2)cc1 (stereo not drawn)	-20.7
CCN(CC)CCCNC(=S)N(Cc1cccnc1)Cc1cc2cc(C)cc(C)c2[nH]c1=O	22.9
CCOC(=O)C1(CCOC)CCN(C(=O)Cc2ccc3ccccc3c2)CC1	-0.72
O=C(CSc1ccc(F)cc1)Nc1ccc(N2CCOCC2)c(Cl)c1	-20.3
COc1ccc(-c2cn3c(C)c(C(=O)N4CCc5ccccc5C4)sc3n2)cc1	-31.9
Cc1cc(C)c(S(=O)(=O)NCc2cn3ccccc3n2)c(C)c1	4.96
COc1ccc(NC(=O)CSc2ccc3nnc(-c4cccnc4)n3n2)cc1	-50.4
COc1ccccc1C(=O)NCC(=O)NCCC(c1ccccc1)c1ccccc1	-64.4
COc1ccc(N2CCCC2)c(NC(=O)c2ccc([N+](=O)[O-])o2)c1	14
O=[N+]([O-])c1ccc(N=NN(CCO)CCO)cc1	-75.3
